Source: PubChem BioAssay (NCI)
The panel holds about 83,000 compounds, 20% with a hit somewhere; the sample as a whole holds those more often.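 Assay: single dose, 48 h. Readout: percent growth (0 = no net growth; negative = cell death). Active: <10.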 Unmarked numbers belong to inactive results. Active and inactive are the calls of the source.

Columns and labels:
Experiment in all cases: NCI-60 one-dose screen, 48 h (100 = growth as untreated, 0 = no growth, -100 = all killed)
Settings in all cases: 10 µM unless noted
DU-145 prostate = tested on: DU-145 prostate
K-562 leukemia = tested on: K-562 leukemia
MALME-3M melanoma = tested on: MALME-3M melanoma
MDA-MB-231 breast = tested on: MDA-MB-231 breast
RXF 393 renal = tested on: RXF 393 renal
SF-268 CNS = tested on: SF-268 CNS
SF-295 CNS = tested on: SF-295 CNS
SF-539 CNS = tested on: SF-539 CNS
UACC-257 melanoma = tested on: UACC-257 melanoma
M14 melanoma = tested on: M14 melanoma
HCT-15 colon = tested on: HCT-15 colon
HT29 colon = tested on: HT29 colon
SNB-75 CNS = tested on: SNB-75 CNS
SNB-19 CNS = tested on: SNB-19 CNS
U251 CNS = tested on: U251 CNS
PC-3 prostate = tested on: PC-3 prostate
SK-MEL-5 melanoma = tested on: SK-MEL-5 melanoma
UACC-62 melanoma = tested on: UACC-62 melanoma
LOX IMVI melanoma = tested on: LOX IMVI melanoma
SK-MEL-28 melanoma = tested on: SK-MEL-28 melanoma

| Structure (SMILES) | growth (DU-145 prostate) | growth (K-562 leukemia) | growth (MALME-3M melanoma) | growth (MDA-MB-231 breast) | growth (RXF 393 renal) | growth (SF-268 CNS) | growth (SF-295 CNS) | growth (SF-539 CNS) | growth (UACC-257 melanoma) | growth (M14 melanoma) | growth (HCT-15 colon) | growth (HT29 colon) | growth (SNB-75 CNS) | growth (SNB-19 CNS) | growth (U251 CNS) | growth (PC-3 prostate) | growth (SK-MEL-5 melanoma) | growth (UACC-62 melanoma) | growth (LOX IMVI melanoma) | growth (SK-MEL-28 melanoma) |
| --- | --- | --- | --- | --- | --- | --- | --- | --- | --- | --- | --- | --- | --- | --- | --- | --- | --- | --- | --- | --- |
| CCC(C)C(N)C(=O)NC(CC(C)C)C(=O)N1CCCC1C(=O)NC(Cc1c[nH]c2ccccc12)C(=O)NC(CCCCN)C(=O)NC(Cc1c[nH]c2ccccc12)C(=O)N1CCCC1C(=O)NC(Cc1c[nH]c2ccccc12)C(=O)NC(Cc1c[nH]c2ccccc12)C(=O)N1CCCC1C(=O)NC(Cc1c[nH]c2ccccc12)C(=O)NC(CCCNC(=N)N)C(=O)NC(CCCNC(=N)N)C(N)=O (stereo not given) | 98.4% | 104% | 122% | 116% | 110% | 116% | 144% | 110% | 97.8% | 108% | 106% | 83.5% | 105% | 106% | 112% | 91.7% | 104% | 102% | 98.5% | 114% |
| Cc1cc(=O)oc2cc(Oc3nc(-c4ccccc4)cn4c(-c5ccccc5)cnc34)ccc12 | 68% | 61.8% | -9.77% (active) | 50.4% | 28.3% | 64.4% | 54.2% | 54.6% | 65.7% | 67.7% | 68.6% | 53.2% | -1.39% (active) | 64.4% | 67.3% | 39.2% | 38.3% | 81.4% | 56.4% | 67.6% |
| COc1cc(/C=C2\CN(S(=O)(=O)c3ccc(C)cc3)C/C(=C\c3cc(CN4CCCC4)c(O)c(OC)c3)C2=O)cc(CN2CCCC2)c1O | -12.5% (active) | 1.26% (active) | -81.5% (active) | -20.3% (active) | -87.8% (active) | 1.82% (active) | -40.3% (active) | -55.6% (active) | 57.7% | -66.4% (active) | -2.28% (active) | -60.7% (active) | 34.3% | 15.6% | -74.5% (active) | -20.2% (active) | -17.5% (active) | 34.3% | -92.5% (active) | 10.3% |
| CC(CN)[C@@H]1CC[C@]2(CO)CC[C@]3(C)[C@H](CC[C@@H]4[C@@]5(C)CCC(NCCO)C(C)(C)[C@@H]5CC[C@]43C)[C@@H]12 (stereo not given in full) | 63.5% | -49.4% (active) | -35.5% (active) | 13.6% | 58.6% | 60.6% | 70.9% | 65.8% | 84.9% | -2.37% (active) | 38.4% | 1.25% (active) | 59.5% | 78.5% | 18.4% | 69.4% | 32.9% | 91.9% | -64.4% (active) | -5.2% (active) |
| CN1/C(=C/C=C/c2n(Cc3ccc4ccccc4c3)c(Cl)c(Cl)[n+]2Cc2ccc3ccccc3c2)Oc2ccccc21 | -86.6% (active) | 89.4% | -97.1% (active) | -94% (active) | -88.2% (active) | -69.4% (active) | -68.4% (active) | -94% (active) | -77.9% (active) | -77% (active) | -72.9% (active) | -79.7% (active) | -63.6% (active) | -96.3% (active) | -97.3% (active) | -78.4% (active) | -99.4% (active) | -94.4% (active) | -93.8% (active) | -89.5% (active) |
| C=C(CNCCc1ccc(O)cc1)[C@@H]1CC[C@]2(CO)CC[C@]3(C)[C@H](CC[C@@H]4[C@@]5(C)CCC(N)C(C)(C)[C@@H]5CC[C@]43C)[C@@H]12 (stereo not given in full) | -68.6% (active) | -50.9% (active) | -86.2% (active) | -80.5% (active) | -90.9% (active) | -74.3% (active) | -82% (active) | -93.4% (active) | -77.3% (active) | -81.8% (active) | -79.3% (active) | -49.9% (active) | -97.8% (active) | -86.1% (active) | -84.4% (active) | -75.3% (active) | -95.2% (active) | -86.7% (active) | -86.7% (active) | -90.5% (active) |
| COc1cccc(C(=O)Nc2cccc(NC(=O)c3ccccn3)c2)c1 | 109% | 90.5% | 94.4% | 105% | 115% | 96.9% | 91.6% | 104% | 109% | 87.9% | 90.7% | 93.1% | 90.3% | 108% | 109% | 98.3% | 97.3% | 96.3% | 95.2% | 97.5% |
| COc1cc(-c2ccc(-c3ccc(C(=N)N)s3)s2)cc(OC)c1OC | 36.2% | -33.6% (active) | -90.7% (active) | 10% | 54.1% | 46.8% | 51% | -35.6% (active) | 75.7% | -53.4% (active) | 13.6% | 4.42% (active) | 75.5% | 47.6% | 1.13% (active) | 47.1% | 23.2% | 81.3% | -63.3% (active) | 7.05% (active) |
